BoNT-A LC inh2 = BoNT A light chain protease inhibition; multiplex microsphere protease substrate cleavage, flow cytometry; inhibition, % at 10 µM; actives 0.17% (n = 360,000); AID 588499; note: plate controls were buffer without enzyme for full effect and enzyme alone for no effect
MazF activator = activators of E. coli MazEF toxin-antitoxin RNase | P0AE70 | FAM/BHQ RNA-DNA oligo cleavage fluorescence, 5 h | activation, % at 20 µM | actives 0.32% (n = 350,000); in the data active = activation above about 50%
Target sequence (P0AE70 whole entry, looked up): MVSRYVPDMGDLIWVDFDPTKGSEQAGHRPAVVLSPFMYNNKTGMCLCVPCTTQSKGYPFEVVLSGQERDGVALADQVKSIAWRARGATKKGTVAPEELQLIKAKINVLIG
BoNT F protease = blocks Botulinum neurotoxin F light chain protease. Multiplex microsphere protease cleavage assay, flow cytometry. inhibition, % at 10 µM. actives 0.22% (n = 360,000); in the data active = inhibition above about 35%, passing the limit was not always enough; inconclusive = no clear call, values can overlap the other calls; note: plate controls were buffer without enzyme for full effect and enzyme alone for no effect
Bead autofluor = counter-screen for toxin protease inhibitors: compound fluorescence. compound autofluorescence counterscreen, microsphere flow cytometry; hits give high values. fluorescence intensity (test concentration not listed). actives 3.1% (n = 360,000). AID 624483; in the data active = fluorescence intensity above about 16000; inconclusive = no clear call, values can overlap the other calls
PfHsp40 yeast = restores yeast growth despite PfHsp40 toxicity; actives 0.68% (n = 340,000); AID 504582; growth rescue, % at 12.5 µM; S. cerevisiae expressing PfHsp40, growth rescue, ATP luminescence; in the data active = growth rescue above about 28%, passing the limit was not always enough; inconclusive = no clear call, values can overlap the other calls;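 note: yeast W303a lacking pdr1 and pdr3 grown in galactose medium; growth measured after three days at 30 °C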
Anthrax LF prot = inhibitors of Bacillus anthracis lethal factor protease; P15917; multiplex microsphere protease cleavage assay, LF; inhibition, % at 10 µM; actives 0.12% (n = 360,000); note: plate controls were buffer without enzyme for full effect and enzyme alone for no effect
The depositor's hits bear a star; u = inconclusive; x = no result given. Shown are actives, neighbours in structure and some others; about 4.3% of the full set was active somewhere. Cut-off read from the data, not from the text of the source, unless noted: active = inhibition above about 30%; inconclusive = no clear call, values can overlap the other calls; inactive = below that.

SMILES	BoNT-A LC inh2	MazF activator	BoNT F protease	Bead autofluor	PfHsp40 yeast	Anthrax LF prot
COc1ccc(-c2nnn(CC(=O)N(CC(=O)NCCC(C)C)Cc3cccs3)n2)cc1OC	u	-4.4	-2.5	16733*	-1.1	-2.7
CC(=O)/C(=N\Nc1ccccc1)Oc1ccc(Br)cc1	0.3	7.1	1.1	5944	x	-3.1
CC(=O)Nc1ccc(C(=O)CSc2cc(C)c3cccc(C)c3n2)cc1	0.2	77.7*	-6.8	10871	0.4	-0.7
COC(=O)c1ccccc1NS(=O)(=O)c1ccc(F)cc1	u	-4.3	1.9	20259*	-0.2	-5.8
CCC(=O)Nc1sc2c(c1C(N)=O)CCC2	1.3	-6.5	0.3	23030*	0.4	-5.9
O=C(O)CC(CC(=O)O)(C(=O)O)c1ccccc1	-2.4	-0.7	2.6	3968	-0.8	-0.7
C=CC(=O)NC(NC(=O)C=C)c1ccc(Br)cc1	u	2.4	-3.5	21256*	-0.8	-0.2
CNC(=S)N/N=C/c1c(C(=O)OC)cnn1-c1ccc(F)cc1F	4.0	-1.0	u	3187	-0.6	-1.4
Cc1ccc(S(=O)(=O)CC2CSc3nc4ccccc4n32)cc1 (stereo unspecified)	-1.2	8.1	-9.1	10415	0.0	-2.8
CCOC(=O)C1=C(COC(=O)c2ccc3ccccc3c2O)NC(=O)NC1C (stereo unspecified)	-0.1	-397.7	-2.1	3096	6.1	-2.5
O=C(Nc1cccc2ccccc12)/C(=C/c1ccc([N+](=O)[O-])cc1)NC(=O)c1ccccc1	34.1*	6.4	25.0	7715	2.3	18.4
N#CC1=C2SCC(O)(c3ccccc3)N2C(=O)CC1c1cccs1 (stereo unspecified)	u	-13.2	2.6	16111	1.0	-5.6
CCN(CC)CCNC(=O)C1(O)c2cc(Br)ccc2NC(=O)N1c1c(F)cccc1F (stereo unspecified)	-5.0	0.2	-15.5	3926	0.2	-7.7
C=CCCC(=O)N1C[C@H]2CON(C)[C@H]2C[C@H]1c1cccc(Br)c1	-1.1	0.6	-1.5	4127	-1.3	-6.0
COc1ccc(Cc2c(-c3ccccc3)nc3ccc(Br)cn23)c(C)c1	40.0*	x	-1.1	5928	x	21.1
O=S(=O)(NCc1cccs1)c1ccccc1Cl	0.7	-0.2	2.8	6132	1.2	-3.8
Oc1ccc(C=NCC2COc3ccccc3O2)cc1 (stereo unspecified)	1.9	-0.7	-0.7	20126*	-0.9	-0.1
Cc1ccc(NC(=O)CSCC(=O)Nc2ccccc2N2CCCCC2)cc1	2.1	-1.6	-8.3	u	-1.0	u
CC1=CN2C(=NC(=O)CC2(C)C(=O)N(CC(=O)NC2CCCC2)Cc2ccc(Cl)cc2)C=C1 (stereo unspecified)	-1.8	-3.5	-5.2	5747	1.8	-0.4
CSCCC(NC(=O)c1ccccc1Cl)C(=O)NC1CCN(Cc2ccccc2)CC1 (stereo unspecified)	-3.9	-3.6	-5.9	5235	23.7	-3.9
CCn1c(O)c(C=Nc2ccc(N3CCOCC3)c(Br)c2)c(=O)n(CC)c1=S	18.5	-135.1	15.3	19239*	0.1	20.1
CCOc1ccc(NC(=S)/C(=C(\[O-])c2ccc(C)c([N+](=O)[O-])c2)[n+]2ccccc2)cc1	9.1	11.4	-33.9	4794	0.7	-8.6
CCOC(=O)C1CCN(C(=O)CN(c2ccc3c(c2)OCCO3)S(=O)(=O)c2ccccc2)CC1	0.7	1.1	1.9	5585	0.2	1.2
CCOC(=O)Nc1ccc2c(c1)C(=NO)c1ccccc1-2	-0.7	20.3	-8.2	3856	207.3*	-2.3
CN(C)CC#CCC(O)(c1ccccc1)C1CCCC1 (stereo unspecified)	-1.1	0.7	-3.1	23845*	-0.9	-0.3
SMILES	BoNT-A LC inh2	MazF activator	BoNT F protease	Bead autofluor	PfHsp40 yeast	Anthrax LF prot
Cc1cc(C)n2nc(S(=O)(=O)N(C)Cc3ccccc3)nc2n1	u	-2.0	1.9	19864*	3.6	0.4
COC(=O)c1ccccc1NC(=O)C1CC(=O)N(c2ccccc2)C1 (stereo unspecified)	0.4	9.5	-1.7	22918*	-1.2	-3.4
Cc1ccc(C(=O)OCC(=O)N2CCCC2)cc1	-0.1	-6.3	-5.6	3870	-0.4	-6.8
CC(=O)c1ccc2c(c1)CC1(C2)Cc2cc3c(cc2C1)C(=O)CC3 (stereo unspecified)	0.0	1.2	1.8	4028	0.3	0.8
COc1ccccc1CC(NC(C)=O)C(=O)NC1CCN(S(=O)(=O)c2ccccc2)CC1 (stereo unspecified)	1.2	11.1	-3.6	4362	-0.6	-3.7
COc1cc(N2CCOCC2)ncn1	u	11.6	-0.6	23005*	0.1	-3.3
CCCn1cc(CN2CCc3ccc(NC(=O)C4CCCO4)cc3C2)c(C)n1 (stereo unspecified)	0.5	6.3	-4.0	5260	-0.8	-3.1
CN1/C(=C/C(=O)c2cccs2)Sc2ccccc21	1.4	x	-0.6	20294*	0.1	6.5
CC1CN(C(=O)CCC(=O)N2CCCCC2)c2ccccc2O1 (stereo unspecified)	-0.8	6.9	-0.9	6015	1.0	-6.6
Nc1c(Cl)cc(-c2csc(N3CCCC3c3nc4cc(Cl)c(N5CCCCC5)cc4n3CCOCCO)n2)cc1Cl (stereo unspecified)	-0.5	-5.7	-1.0	4072	20.3	-5.9
Cc1ccc(CNC(=S)NCc2ccncc2)cc1	-0.3	7.5	1.3	4344	0.3	-6.3
Cc1ccc(S(=O)(=O)c2nc(S(=O)(=O)c3ccc(C)cc3)c(N3CCN(CCO)CC3)s2)cc1	0.3	-5.4	3.8	4458	0.4	-4.3
CC(=O)Nc1ccc(OC(=O)c2cccs2)cc1	u	-3.6	-4.6	16646*	-0.7	-1.2
CCOc1ccc(C2C(C#N)=C(C)NC3=C2C(=O)c2ccccc23)cc1 (stereo unspecified)	2.7	10.5	3.6	22424*	-0.9	4.0
O=C1CCCC(O)=C1C1C2=C(CCCC2=O)Oc2ccccc21 (stereo unspecified)	u	-1.7	4.7	21293*	-0.1	-1.0
Cc1ccc2nc3c(cc(C(N)=S)c(=N)n3CCCOC(C)C)c(=O)n2c1	45.3*	20.9	-8.9	13411	1.1	13.0
CCC(C)(C(=O)NC1CCCCC1)N(C(=O)CNC(C)=O)c1c(C)n(C)n(-c2ccccc2)c1=O (stereo unspecified)	0.6	-0.5	-5.5	3852	-1.9	-3.1
COc1cc2c(cc1OC)-c1cc(NC3CCCC3)nc(=O)n1CC2	u	8.0	0.9	22438*	-0.5	-3.9
COC(=O)c1c(S(N)(=O)=O)c2ccccc2n1C	-2.2	-5.5	-5.3	21700*	-1.1	-2.8
CCOC(=S)N/C(=N\S(=O)(=O)c1ccccc1)c1ccccc1	0.5	0.9	0.7	3245	3.2	-0.2
CC1=C(C(=O)Nc2ccccc2C)C2(CCCC2)C(C(N)=O)C(=O)N1 (stereo unspecified)	-0.5	4.8	-4.6	19911*	-0.3	2.2
CCc1nc2c(OCCc3cccc(OC)c3)cccn2c1N(C)C(=O)c1ccc(OC)cc1	-0.1	x	1.1	4103	x	0.4
CCOC(=O)C1CCCN(C(=S)Nc2ccc(Nc3ccccc3)cc2)C1 (stereo unspecified)	-0.1	2.1	-7.1	3346	-0.5	0.8
COc1cc(C(=O)Nc2ccc(S(=O)(=O)N3CCc4ccccc43)cc2)cc(OC)c1OC	-2.0	-4.1	-2.6	18077*	1.3	0.5
O=C1CN(C(=O)CSc2nnnn2-c2ccc(Cl)cc2)c2ccccc2N1	u	0.4	2.9	21884*	0.9	-1.8
